# From PubChem BioAssay
# Active and inactive are the calls of the source.
# What was measured:
# [1] = binders of probe aFSTL3 on microarray, primary screen, stem cell growth factor project, biochemical, small-molecule microarray, fluorescence 635/667 (AID 1064); conditions: higher = more signal;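 note: measures binding of the biotinylated anti-FSTL3 antibody to printed compounds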
# [2] = binders from COS7 lysate, DM2A8 probe, primary screen, torsin A project, cell lysate, small-molecule microarray, fluorescence 635/667 (AID 1065); conditions: higher = more signal, COS7 lysate expressing mutant human TOR1A
# [3] = binders of probe aFGF2 on microarray, primary screen, stem cell growth factor project, biochemical, small-molecule microarray, fluorescence 635/667 (AID 1067); conditions: higher = more signal;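 note: measures binding of biotinylated aFGF2 protein to printed compounds on slides; z-score merges feature fluorescence and signal-to-noise across triplicate slides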
# [4] = binders of probe aFGF10 on microarray, primary screen, stem cell growth factor project, biochemical, small-molecule microarray, fluorescence 635/667 (AID 1071); conditions: higher = more signal;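 note: score merges 667 nm spot intensity and signal to noise from triplicate slides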
# [5] = biological target: Neurogenic locus notch homolog protein 2 (Homo sapiens) (UniProt Q04721); test: Notch2 binders on small-molecule microarrays, primary screen, biochemical, small-molecule microarray, 635 nm fluorescence, stem cell growth factors (AID 1073); conditions: Notch2 binding, higher = more signal
# [6] = biological target: Pro-neuregulin-1, membrane-bound isoform (Homo sapiens) (UniProt Q02297); test: NRG1 binders on small-molecule microarrays, primary screen, psychiatric disease protein project, biochemical, small-molecule microarray, fluorescence 635/667 (AID 1075); conditions: NRG1 binding, 635 nm fluorescence, higher = more signal;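 note: score combines 667 nm spot fluorescence with signal to noise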
# [7] = system: Neuregulin-1 EGF-like domain; test: binders of neuregulin-1 EGF-like domain, primary screen, biochemical, small-molecule microarray, 635 nm fluorescence (AID 1081); conditions: small-molecule microarray binding, higher = more signal;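 note: binding of the protein to compounds printed on small-molecule microarray slides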
# [8] = FRG1 promoter luciferase signal modulators, primary screen, FRG1 inhibition for FSHD, cell-based, C2C12 myotubes, firefly/Renilla luciferase, luminescence (AID 1084); conditions: higher = more signal, called active from +8 up or from −8 down
# [9] = binders of probe aFST on microarray, primary screen, stem cell growth factor project, biochemical, small-molecule microarray, fluorescence 635/667 (AID 1086); conditions: higher = more signal;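 note: score merges 667 nm fluorescence with signal-to-noise of each printed compound spot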
# [10] = binders of probe aHhip on microarray, primary screen, stem cell growth factor project, biochemical, small-molecule microarray, fluorescence 635/667 (AID 1087); conditions: higher = more signal;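 note: score merges spot fluorescence at 667nm with spot signal to noise ratio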
# [11] = system: PRMT1 (protein arginine N-methyltransferase 1); test: PRMT1 binders on small-molecule microarrays, primary screen, biochemical, small-molecule microarray, 635 nm fluorescence (AID 1088); conditions: small-molecule microarray binding, higher = more signal;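 note: binding of Prmt1 protein to compounds spotted on small-molecule microarray slides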
# [12] = yeast growth modulation, basal conditions, primary screen, YJM789 clinical isolate, OD600, 24 h (AID 1089);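 note: growth of clinical yeast isolate S. cerevisiae YJM 789 seeded 1000 cells per well; test concentration not given here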; conditions: S. cerevisiae YJM789 growth, higher = more signal, called active from +8 up or from −8 down
# [13] = fission yeast growth modulation, primary screen, strain 972, OD600, 24 h, no modulator (AID 1090);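 note: basal condition with compound alone and no growth modifier present; test concentration not given here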; conditions: S. pombe 972 growth, higher = more signal, called active from +8 up or from −8 down
# [14] = S. cerevisiae growth modulation with rapamycin, primary screen, strain BY4716, OD600, 96 h (AID 1091); conditions: higher = more signal, called active from +8 up or from −8 down; note: test concentration not given here
# [15] = biological target: Torsin-1A-interacting protein 2 (Homo sapiens) (UniProt Q8NFQ8); test: LULL1 binders on small-molecule microarray, primary screen, cell lysate, human LULL1 lysate, 635/667 nm fluorescence (AID 1092); conditions: hLULL1 lysate binding, 635 nm fluorescence, higher = more signal;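 note: probe is lysate of COS7 cells overexpressing human LULL1; score merges per-feature 667 nm fluorescence with signal-to-noise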
# [16] = E. coli growth modulation, two-sided OD650, primary screen, E. coli filamentation project, strain DRC41, 24 h (AID 1093); conditions: OD650, 24 h, higher = more signal, called active from +8 up or from −8 down;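 note: MC1000 strain lacking acrAB efflux and sulA so SOS filamentation is blocked; test concentration not given here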
# [17] = small-molecule microarray binders of probe aLefty2, primary screen, biochemical, biotinylated probe, 635/667 nm fluorescence (AID 1094); conditions: higher = more signal;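 note: score merges spot fluorescence near 667 nm with spot signal-to-noise ratio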
# [18] = system: Noggin (protein binding on small-molecule microarray); test: Noggin binders on small-molecule microarray, primary screen, biochemical, 635/667 nm fluorescence (AID 1095); conditions: 635 nm fluorescence, higher = more signal;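 note: score merges 667 nm feature fluorescence with signal to noise over triplicate slides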
# [19] = biological target: Neurogenic locus notch homolog protein 3 (Homo sapiens) (UniProt Q9UM47); test: NOTCH3 binders on small-molecule microarray, primary screen, biochemical, 635/667 nm fluorescence (AID 1096); conditions: NOTCH3 binding, 635 nm fluorescence, higher = more signal
# [20] = small-molecule microarray binders of probe aEGFR, primary screen, biochemical, biotinylated probe, 635/667 nm fluorescence (AID 1097); conditions: higher = more signal;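 note: probe is a biotinylated anti-EGFR antibody binding compounds printed on slides; score combines fluorescence near 667 nm and signal to noise of each spot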
# Chain of Torsin-1A-interacting protein 2 (Homo sapiens) (Q8NFQ8 whole entry, looked up): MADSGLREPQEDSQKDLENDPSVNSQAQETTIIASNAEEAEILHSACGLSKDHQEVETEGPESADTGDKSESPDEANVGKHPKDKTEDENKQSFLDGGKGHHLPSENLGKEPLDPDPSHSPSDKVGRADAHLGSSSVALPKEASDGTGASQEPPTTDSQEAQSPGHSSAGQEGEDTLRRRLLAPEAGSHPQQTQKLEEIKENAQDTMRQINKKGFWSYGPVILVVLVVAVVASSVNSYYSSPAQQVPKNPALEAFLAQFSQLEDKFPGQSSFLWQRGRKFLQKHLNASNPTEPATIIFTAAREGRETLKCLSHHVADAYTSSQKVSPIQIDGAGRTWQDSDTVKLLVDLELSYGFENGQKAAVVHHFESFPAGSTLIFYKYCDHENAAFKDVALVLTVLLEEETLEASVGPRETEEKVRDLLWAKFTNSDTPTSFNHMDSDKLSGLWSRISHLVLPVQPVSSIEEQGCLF
# Chain of Neurogenic locus notch homolog protein 2 (Homo sapiens) (Q04721 whole entry, looked up, canonical isoform): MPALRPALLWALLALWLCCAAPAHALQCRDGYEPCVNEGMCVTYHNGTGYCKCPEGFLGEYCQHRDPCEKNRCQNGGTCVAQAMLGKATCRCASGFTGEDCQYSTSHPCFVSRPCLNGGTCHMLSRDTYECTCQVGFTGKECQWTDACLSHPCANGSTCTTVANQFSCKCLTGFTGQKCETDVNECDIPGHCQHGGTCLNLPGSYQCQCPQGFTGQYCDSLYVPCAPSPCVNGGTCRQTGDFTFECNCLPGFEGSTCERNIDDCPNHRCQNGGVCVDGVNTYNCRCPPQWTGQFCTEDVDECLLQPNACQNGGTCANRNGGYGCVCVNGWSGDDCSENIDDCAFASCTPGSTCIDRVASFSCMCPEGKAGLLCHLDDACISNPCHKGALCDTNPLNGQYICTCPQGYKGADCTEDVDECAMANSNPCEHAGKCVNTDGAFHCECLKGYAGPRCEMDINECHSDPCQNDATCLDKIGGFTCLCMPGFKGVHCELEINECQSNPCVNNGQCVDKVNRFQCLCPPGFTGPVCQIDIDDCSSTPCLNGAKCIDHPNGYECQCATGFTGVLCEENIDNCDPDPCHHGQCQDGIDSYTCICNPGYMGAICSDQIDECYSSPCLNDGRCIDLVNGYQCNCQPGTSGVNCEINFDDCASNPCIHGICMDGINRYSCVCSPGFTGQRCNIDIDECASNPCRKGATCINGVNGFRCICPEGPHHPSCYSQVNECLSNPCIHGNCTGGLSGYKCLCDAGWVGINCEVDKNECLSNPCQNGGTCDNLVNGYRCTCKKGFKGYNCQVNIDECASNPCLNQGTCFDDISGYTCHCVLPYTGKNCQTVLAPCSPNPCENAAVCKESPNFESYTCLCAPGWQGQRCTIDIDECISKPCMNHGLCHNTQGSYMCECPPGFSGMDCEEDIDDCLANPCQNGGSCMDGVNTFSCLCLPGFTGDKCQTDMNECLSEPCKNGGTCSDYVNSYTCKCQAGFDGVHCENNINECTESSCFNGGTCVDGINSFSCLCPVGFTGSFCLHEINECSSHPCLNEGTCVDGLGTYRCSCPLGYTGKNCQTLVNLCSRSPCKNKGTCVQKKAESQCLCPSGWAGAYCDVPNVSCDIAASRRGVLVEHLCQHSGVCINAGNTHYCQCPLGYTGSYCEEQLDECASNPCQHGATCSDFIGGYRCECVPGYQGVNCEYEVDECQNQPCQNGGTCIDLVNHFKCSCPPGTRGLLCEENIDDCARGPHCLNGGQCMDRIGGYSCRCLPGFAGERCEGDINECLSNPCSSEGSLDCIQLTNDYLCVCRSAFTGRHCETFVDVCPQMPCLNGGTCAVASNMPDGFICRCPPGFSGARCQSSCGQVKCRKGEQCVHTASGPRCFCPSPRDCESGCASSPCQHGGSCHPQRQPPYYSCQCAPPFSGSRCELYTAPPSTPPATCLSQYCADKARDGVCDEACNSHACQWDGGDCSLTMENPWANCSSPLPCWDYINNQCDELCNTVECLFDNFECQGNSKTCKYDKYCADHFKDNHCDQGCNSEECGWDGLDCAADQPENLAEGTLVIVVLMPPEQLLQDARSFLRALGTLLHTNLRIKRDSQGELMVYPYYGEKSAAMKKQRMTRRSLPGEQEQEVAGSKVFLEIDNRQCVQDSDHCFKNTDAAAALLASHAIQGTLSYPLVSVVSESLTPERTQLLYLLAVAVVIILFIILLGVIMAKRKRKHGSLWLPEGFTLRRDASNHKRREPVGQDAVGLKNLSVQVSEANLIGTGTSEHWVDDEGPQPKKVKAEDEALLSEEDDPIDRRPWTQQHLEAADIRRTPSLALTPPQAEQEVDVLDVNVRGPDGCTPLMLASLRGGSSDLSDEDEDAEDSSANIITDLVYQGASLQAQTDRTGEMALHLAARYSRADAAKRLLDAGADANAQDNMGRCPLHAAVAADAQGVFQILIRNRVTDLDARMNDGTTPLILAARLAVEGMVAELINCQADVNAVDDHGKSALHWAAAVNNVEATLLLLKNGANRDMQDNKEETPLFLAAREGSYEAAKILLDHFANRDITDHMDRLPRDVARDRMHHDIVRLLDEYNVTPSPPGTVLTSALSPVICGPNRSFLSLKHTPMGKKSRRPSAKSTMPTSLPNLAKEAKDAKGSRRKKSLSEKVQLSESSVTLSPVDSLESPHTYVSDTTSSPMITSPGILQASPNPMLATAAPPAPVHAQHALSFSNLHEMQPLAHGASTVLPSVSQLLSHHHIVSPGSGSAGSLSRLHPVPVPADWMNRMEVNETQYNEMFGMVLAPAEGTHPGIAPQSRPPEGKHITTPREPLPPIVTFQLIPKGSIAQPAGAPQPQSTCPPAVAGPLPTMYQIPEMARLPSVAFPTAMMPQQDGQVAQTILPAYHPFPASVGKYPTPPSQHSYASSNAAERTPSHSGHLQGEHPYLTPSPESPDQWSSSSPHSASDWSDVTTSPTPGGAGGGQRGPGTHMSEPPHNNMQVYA
# Chain of Pro-neuregulin-1, membrane-bound isoform (Homo sapiens) (Q02297 whole entry, looked up, the tested form may be a part, canonical isoform): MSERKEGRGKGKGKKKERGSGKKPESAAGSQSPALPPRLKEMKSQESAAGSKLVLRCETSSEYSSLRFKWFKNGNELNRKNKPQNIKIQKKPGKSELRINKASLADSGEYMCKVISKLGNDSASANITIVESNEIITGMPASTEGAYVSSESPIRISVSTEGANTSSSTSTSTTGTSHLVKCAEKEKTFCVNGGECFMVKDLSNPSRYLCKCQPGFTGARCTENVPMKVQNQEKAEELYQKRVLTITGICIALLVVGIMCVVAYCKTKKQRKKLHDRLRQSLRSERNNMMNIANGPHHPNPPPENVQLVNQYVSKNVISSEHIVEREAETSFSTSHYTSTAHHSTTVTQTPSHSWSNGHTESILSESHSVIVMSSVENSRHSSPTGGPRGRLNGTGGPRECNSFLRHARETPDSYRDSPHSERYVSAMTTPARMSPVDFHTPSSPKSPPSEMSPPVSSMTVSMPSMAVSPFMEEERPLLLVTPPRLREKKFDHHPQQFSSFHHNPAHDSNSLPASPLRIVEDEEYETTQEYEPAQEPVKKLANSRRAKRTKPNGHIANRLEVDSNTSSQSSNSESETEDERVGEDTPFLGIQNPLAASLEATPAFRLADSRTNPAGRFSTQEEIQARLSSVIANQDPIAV
SMILES,composite z-score [1],composite z-score [2],composite z-score [3],composite z-score [4],composite z-score [5],composite z-score [6],composite z-score [7],z-score [8],composite z-score [9],composite z-score [10],composite z-score [11],z-score [12],z-score [13],z-score [14],composite z-score [15],z-score [16],composite z-score [17],composite z-score [18],composite z-score [19],composite z-score [20]
CC(C)CCC[C@@H](C)[C@H]1CC[C@@]2(C)C3=C(CC[C@]12C)[C@@]1(C)CC[C@H](OC(=O)C(C)(C)C)C(C)(C)C1CC3 (stereo not given in full),-0.441,0.39,-0.0609,0.298,0.575,-0.036,0.307,-0.987 (inactive),0.0166,-0.0296,0.475,-3.55 (inactive),-2.59 (inactive),-2.18 (inactive),0.0236,0.768 (inactive),-0.212,0.57,0.571,-0.0549
[N-]=[N+]=Nc1ccccc1[C@@H]1OC(c2ccc(OCCCO)cc2)=N[C@]1(CCS(=O)(=O)c1ccccc1)C(=O)NCc1ccccc1,0.207,0.599,0.294,0.655,1.52,1.9,1.1,0.271 (inactive),1.8,-0.196,1.13,0.728 (inactive),-0.111 (inactive),0.635 (inactive),3.23,0.846 (inactive),0.813,0.326,1.12,0.203
COCCOC(=O)N1C(=O)[C@@]2(c3cc(C#Cc4ccc(OC)cc4)ccc31)[C@H](C(N)=O)[C@H]1C(=O)O[C@H](c3ccccc3)[C@H](c3ccccc3)N1[C@@H]2c1ccc(OCCO)cc1,-0.358,0.562,0.0014,0.62,1.17,0.869,1.28,0.574 (inactive),0.512,-0.251,1.53,2.17 (inactive),0.719 (inactive),4.88 (inactive),2.75,1.31 (inactive),-0.0757,1.43,1.07,0.0251
O=C1OCCC=C[C@H]2OC34C=CCN(Cn5nnc6ccccc65)C(=O)[C@H]3N(CCCCCO)C(=O)[C@@H]4C12 (stereo not given in full),0.122,1.66,-0.176,-0.328,-0.407,2.18,1.48,-0.21 (inactive),-0.118,-0.306,-0.285,-0.0057 (inactive),-0.439 (inactive),-0.506 (inactive),1.43,0.141 (inactive),-0.0674,-0.825,-0.135,-0.2
CC(C)c1ccc(NN2C(C(O)c3ccccn3)C=CC3C(=O)N(c4ccccc4)C(=O)C32)cc1 (stereo not given),-0.311,0.205,0.235,1.17,1.64,1.64,1.42,3.43 (inactive),1.49,0.347,1.5,0.485 (inactive),-0.951 (inactive),-0.252 (inactive),3.7,-0.405 (inactive),0.0038,1.7,1.05,0.154
CCCN1C(=O)[C@@]2(Cc3ccccc3)N=C(c3ccc(OCCCO)cc3)O[C@H]2c2ccccc21,-0.0679,0.802,-0.047,0.186,0.498,0.602,1.12,-1.25 (inactive),-0.0754,-0.0573,1.54,-1.46 (inactive),-4.12 (inactive),1.52 (inactive),3.13,1.09 (inactive),0.152,1.29,1.05,-0.0976
COCCOC(=O)N1C(=O)[C@@]2(c3cc(C#CC4(O)CCCCCC4)ccc31)[C@H](C(=O)NC[C@H](O)c1ccccc1)[C@H]1C(=O)O[C@H](c3ccccc3)[C@H](c3ccccc3)N1[C@@H]2c1ccc(OCCO)cc1,-0.38,-0.166,0,0.353,0.672,0.985,1.14,0.78 (inactive),0.409,-0.0994,1.55,1.94 (inactive),0.814 (inactive),5.65 (inactive),2.33,1.35 (inactive),-0.121,1.78,1.15,-0.0978
COCCCNC(=O)[C@@]1(Cc2ccccc2CN=[N+]=[N-])N=C(c2ccc(OCCCO)cc2)O[C@H]1c1ccccc1N=[N+]=[N-],0.749,1.06,0.0524,1.18,1.18,0.765,1.05,-1.21 (inactive),1.27,0.351,1.31,-0.299 (inactive),-0.954 (inactive),2.08 (inactive),2.67,2.53 (inactive),0.214,0.399,0.671,0.525
COc1ccc([Si](C)(C)[C@H]2[C@H](CCO)O[C@@]3(C(=O)N(Cc4cccc(N5CCOC5=O)c4)c4ccccc43)[C@@H]2C)cc1,-0.167,-0.16,-0.034,0.674,0.849,0.843,0.783,-2.15 (inactive),-0.292,0.0373,1.39,2.81 (inactive),-0.406 (inactive),34 (active),2.39,0.228 (inactive),0.514,0.459,1.14,-0.0973
Cc1ccc(F)cc1S(=O)(=O)N[C@@H]1CCN(C(=O)c2ccc(OC(C)C)cc2)C1,-0.473,-0.414,-0.131,0.859,0.957,-0.129,0.602,-3.78 (inactive),0.475,-0.258,0.981,-0.654 (inactive),-0.709 (inactive),-0.966 (inactive),1.03,0.845 (inactive),0.0563,0.805,1.13,0.0225
